# From PubChem
# Six1-Eya2 blk: Six1/Eya2 interaction inhibition | AlphaScreen GST-Six1/His-Eya2 binding, biochemical; stronger effect = lower value | activity change, % (no concentration beside the values) | 0.56% of 360,000 active; in the data active = activity change below about -65%; inconclusive = mostly about -30% to -63%; also: % is scaled to controls: 0 for no effect and ±100 for the full control effect
#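 GST-Six1 + His-Eya2 (5X stock: 250/500 nM); Tris pH 8.0, 300 mM NaCl, 0.05% BSA, 0.02% Tween 20; GSH donor/Ni acceptor beads; 1 h 37 °C dark; AlphaScreen readout.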
# JMJD2A Tudor inh: blocks the human JMJD2A Tudor domain; Potency, µM (titrated, usually from 114 µM), without a hit: top-dose activity change, negative = inhibition, most hits filed as inhibitors; AlphaScreen JMJD2A-Tudor / H3K4me3 peptide binding; 4.4% of 390,000 active; also: potency is read from the fitted curve at half-maximal effect; % is scaled to controls: 0 for no effect and ±100 for the full control effect; nearly all actives have a fitted effect of over 50% in size
# BAZ2B inh: inhibitors of human BAZ2B bromodomain; Potency, µM (doses to about 114 µM), for the others: at the highest dose activity change, negative = inhibition, usual class: inhibitors; 4.4% of 360,000 active; AlphaScreen BAZ2B-H3K14Ac peptide displacement; also: potency is read from the fitted curve at half-maximal effect; % is scaled to controls: 0 for no effect and ±100 for the full control effect; nearly all actives have a fitted effect of over 60% in size
#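 AlphaScreen displacement: compounds (up to 110uM) incubated 30 min at room temperature with a preformed 50 nM BAZ2B/50 nM biotinylated H3K14Ac peptide complex in PBS pH 7.4 with Tween-20. Donor and acceptor beads at 10 ug/mL final added, 20 min light-protected before reading.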
# CtBP-E1A blk: CtBP/E1A binding inhibition. 0.49% of 340,000 active. activity change, % (test concentration not listed). AlphaScreen GST-E1A/His-CtBP binding, 1536-well; stronger effect = lower value; in the data active = activity change below about -65%; inconclusive = mostly about -30% to -63%; also: % is scaled to controls: 0 for no effect and ±100 for the full control effect
#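 GST-E1A and His-tagged CtBP (125 nM each as 5X stock) were preincubated with pin-transferred compound for 2 h at 37 °C in the dark, then glutathione donor and nickel acceptor beads were added for 1 h before AlphaScreen reading.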
# G9a block: inhibitors of human histone lysine methyltransferase G9a. G9a H3K9 monomethylation, AlphaScreen, 2 h. Q96KQ7. Potency, µM (highest dose often 102 µM), without a hit: at the highest dose activity, negative = inhibition, hits mostly inhibitors. 8.8% of 350,000 active; also: potency is read from the fitted curve at half-maximal effect; % is scaled to controls: 0 for no effect and ±100 for the full control effect; nearly all actives have a fitted effect of over 75% in size
#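 Enzyme 20 nM + cpd, 15 min RT; add b-H3K9 pep 500 nM / SAM 20 uM; 2 h RT; anti-H3K9me1 Ab 0.5 ug/mL + SA donor / anti-rabbit acceptor beads 20 ug/mL each, 10 min; AlphaScreen read.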
# HP1b chromo inh: inhibitors of HP1-beta chromodomain binding to methylated histone tails. AID 540317. 0.56% of 390,000 active. Potency, µM (series often up to 114 µM), inactives show at the highest dose activity change, negative = inhibition, hits mostly inhibitors. P83916. AlphaScreen HP1-beta / biotin-H3K9me3 peptide binding; also: potency is read from the fitted curve at half-maximal effect; nearly all actives have a fitted effect of over 70% in size
#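 AlphaScreen: HP1-beta (50 nM) preformed 30 min with biotin-H3(1-18)K9me3 peptide (50 nM) in PBS pH 7.4, 0.01% Tween-20. Compound added for 30 min at RT, then streptavidin donor/nickel chelate acceptor beads (10 ug/mL) for 30 min.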
# An asterisk follows results filed as active; ? = inconclusive; / = not tested or not shown; ! = a repeat was not active; [ ] = another dose, or the depositor's remark. Rows were chosen to be rich in hits. Some 10% of all compounds tested hit in one or more screens of this group. Unless noted, calls follow the shape of the dose curve; as a rule, active = well fitted inhibition curve with a large enough effect; inconclusive = small, poorly fitted or top-dose-only effect; inactive = no such curve, though single readings can be large or run the other way.
SMILES,Six1-Eya2 blk,JMJD2A Tudor inh,BAZ2B inh,CtBP-E1A blk,G9a block,HP1b chromo inh
COc1ccc(/C=C\c2nc(=O)c3ccccc3o2)cc1,15,?,-33%,-69*,?,-2%[57 µM]
Cc1ccccc1-c1nc(CN2CCC(C(=O)NCc3ccccc3Cl)CC2)c(C)o1,/,-17%,?,/,-25%[59 µM],19%
Cc1ccc(C(=O)N2CCCC2(C)C(=O)NCC(C)C)cc1F (stereo not drawn),6,/,/,3,/,/
COc1ccc(-n2nc(C(=O)O)c3csc(N)c3c2=O)cc1,/,79µM*,/,/,/,/
CS(=O)(=O)N1CCC(Oc2ccccc2C(=O)NCCCc2cccnc2)CC1,6,-13%,2%,9,-9%,39%
O=C(/C=C/c1ccco1)Nc1nc(-c2ccccc2)cs1,-1,-11%,?,0,?,-1%
S=c1[nH]nc(-c2cccnc2)n1/N=C/c1cccs1,-2,3.5µM*,0%,1,4µM*,15%
COc1ccccc1N1CCN(CCOc2c(OC)cccc2OC)CC1,9,-2%[57.1 µM],-12%,-4,40µM*,13%
CC(C)(c1cc(Cl)c(O)c(CN2CCOCC2)c1)c1cc(Cl)c(O)c(CN2CCOCC2)c1,5,-33%,/,5,/,-14%[57 µM]
CCN(CC)C(=O)CSc1nc(N)c2c3c(sc2n1)CC(C)CC3 (stereo not drawn),?,-27%,-35%,-26,-51%[59 µM],-1%
CCOC(=O)c1ccccc1NC1c2ccccc2C(=O)N1C1CCN(C(=O)OCC)CC1 (stereo not drawn),0,-19%,-26%,0,40µM*,18%
COC(=O)c1ccc(Cn2cnc3c(Cl)ncnc32)cc1,-8,-6%,/,-8,/,11%[57 µM]
CCOc1cccc(C=NNc2ccc(S(=O)(=O)Nc3ccccc3C(=O)O)cc2[N+](=O)[O-])c1O,-9,?,/,-7,/,?
NC(=O)c1ccc(-c2ccc(Br)cc2)o1,-4,-28%,-35%,-7,50µM*,-15%
NC(=O)SCC(=O)Nc1ccccc1C(=O)O,-3,-1%,-15%,/,50µM*,34%
Cc1nn(C)c(Cl)c1S(=O)(=O)N[C@@H](c1ccccc1)[C@]1(C)C[C@H]1[C@@H](C)C(=O)Nc1ccc2ccccc2c1,3,-18%,-25%,-4,50µM*,24%
Cc1ccc(C(=O)Nc2ccc(S(=O)(=O)O)c3cc(S(=O)(=O)O)cc(S(=O)(=O)O)c23)cc1NC(=O)c1cccc(NC(=O)Nc2cccc(C(=O)Nc3cc(C(=O)Nc4ccc(S(=O)(=O)O)c5cc(S(=O)(=O)O)cc(S(=O)(=O)O)c45)ccc3C)c2)c1,/,/,/,/,0.28µM*,/
COc1ccc(-c2ccc(CCC(=O)O)o2)cc1,-3,79µM*,-30%,17,28µM*,-25%
CCC1CCCCN1C(=S)NC(=O)c1cccs1 (stereo not drawn),5,-26%,-25%,4,?,12%
COc1cccc(C(NC(C)=O)c2nc(-c3cccc4cccnc34)cs2)c1 (stereo not drawn),0,/,/,0,/,/
COc1ccc(C2C3=C(CCCC3=O)Nc3nc(-c4cc(OC)c(OC)c(OC)c4)nn32)cc1OC (stereo not drawn),1,-13%,-8%,0,40µM*,4%
CN(Cc1ccccc1)C(=O)c1ccc(NC(=O)C2=CSCCO2)cc1,7,-19%,-13%,/,/,10%[57 µM]
CC(=O)Nc1ccc(NC(=O)C(Sc2ccccc2)c2ccccc2)cc1 (stereo not drawn),1,-10%,-1%,-3,-11%[12.7 µM],12%
O=c1c2ccccc2nc2sc3ccccc3n12,-5,-1%[11.4 µM],3%,-21,5%[59 µM],29%
CCCNC(=O)Cn1cnc2sc(C(=O)NCCN(CC)CC)c(C)c2c1=O,-7,5%,0%,-1,79µM*,20%
SMILES,Six1-Eya2 blk,JMJD2A Tudor inh,BAZ2B inh,CtBP-E1A blk,G9a block,HP1b chromo inh
COc1cc2c(cc1OC)C1(Nc3c-2c(C)nn3-c2ccccc2)C(=O)Nc2ccccc21 (stereo not drawn),-10,?,-12%,-3,71µM*,-26%
COc1ccc(C(=O)N/C(=C\c2ccco2)C(=O)NCCCn2ccnc2)cc1,11,-28%,?,5,-41%[59 µM],5%
COc1cccc(Cn2c(=O)c(-c3ccc(F)cc3)nc3cnc(N(C)C)nc32)c1,/,/,/,/,5%[0.501 µM],/
CCS(=O)(=O)C1=NN2C(=N)/C(=C\c3ccc(SCc4ccco4)o3)C(=O)N=C2S1,?,32µM*,50µM*,-9,13µM*,?
CCOC(=O)C(Cc1ccccc1)C1(C)Oc2ccccc2O1 (stereo not drawn),63,/,/,-7,/,/
CC1(C)CC(=O)C2=C(C1)Nc1[nH]c(=S)[nH]c(=O)c1C2c1ccccc1 (stereo not drawn),-2,45µM*,-35%,0,11µM*,-3%
CC(C)(O)/C=C1/Oc2ccccc2C1N1CCCCC1 (stereo not drawn),0,-1%,-6%,0,50µM*,38%
CCOc1ccc(C(=O)NC(=S)Nc2ccccc2N2CCCCC2)cc1[N+](=O)[O-],-28,?,23%,?,21%[59 µM],?
O=C1c2cccnc2C(Nc2ccc(Br)cc2)N1Cc1cccs1 (stereo not drawn),-5,?,/,-7,50µM*,9%
Cc1ccccc1OCC(=O)NC(Cc1c[nH]c2ccccc12)C(=O)O (stereo not drawn),12,1%,-24%,1,-12%,47%
CC1=CC(C)(C)Nc2ccc(OC(=O)CN3C(=O)c4cccc5cccc(c45)C3=O)cc21,-17,?,50µM*,-27,8.9µM*,-21%
CC(=O)Nc1ccc(S(=O)(=O)Nc2ccccc2C(=O)N2CCOCC2)cc1,-4,-6%,5%,5,11%,32%
Cc1ccc(S(=O)(=O)Nc2nnc(CC(C)(C)C)s2)cc1,0,-21%,-21%,/,35µM*,-5%
O=C(CCN1CCN(c2ccccc2)CC1)N/N=C/c1ccccc1OC(F)F,?,-30%,/,-16,7%,12%
CCc1ccc(NC(=O)CSc2nc3c(sc4ccccc43)c(=O)n2CCN(CC)CC)cc1,/,-16%,-27%,/,2%[59 µM],22%
COc1ccc(OC)c(C(=O)C(=O)c2cc(OC)ccc2OC)c1,-12,-31%,/,-3,/,-6%
CCC(=O)Nc1ccc2c(c1)C(=O)c1ccccc1C2=O,?,-30%,-2%,?,?,6%
